Bioassay records from PubChem BioAssay.
The list is not random: actives were taken first. Their share in the collection is about 10%.
L3MBTL1 inh – qHTS Assay for the Inhibitors of L3MBTL1. Lethal(3)malignant brain tumor-like protein 1 (Homo sapiens), Q9Y468. AlphaScreen L3MBTL1–H3K9me1 peptide binding. Potency, µM (top dose mostly 57.1 µM), for the others: top-dose activity, negative = inhibition, hits mostly inhibitors. 230,000 tested, 0.66% active; note: % is set by controls: 0 for no effect and ±100 for the full control effect; nearly all actives have a fitted effect of over 60% in size
Target sequence (Q9Y468 whole entry, looked up): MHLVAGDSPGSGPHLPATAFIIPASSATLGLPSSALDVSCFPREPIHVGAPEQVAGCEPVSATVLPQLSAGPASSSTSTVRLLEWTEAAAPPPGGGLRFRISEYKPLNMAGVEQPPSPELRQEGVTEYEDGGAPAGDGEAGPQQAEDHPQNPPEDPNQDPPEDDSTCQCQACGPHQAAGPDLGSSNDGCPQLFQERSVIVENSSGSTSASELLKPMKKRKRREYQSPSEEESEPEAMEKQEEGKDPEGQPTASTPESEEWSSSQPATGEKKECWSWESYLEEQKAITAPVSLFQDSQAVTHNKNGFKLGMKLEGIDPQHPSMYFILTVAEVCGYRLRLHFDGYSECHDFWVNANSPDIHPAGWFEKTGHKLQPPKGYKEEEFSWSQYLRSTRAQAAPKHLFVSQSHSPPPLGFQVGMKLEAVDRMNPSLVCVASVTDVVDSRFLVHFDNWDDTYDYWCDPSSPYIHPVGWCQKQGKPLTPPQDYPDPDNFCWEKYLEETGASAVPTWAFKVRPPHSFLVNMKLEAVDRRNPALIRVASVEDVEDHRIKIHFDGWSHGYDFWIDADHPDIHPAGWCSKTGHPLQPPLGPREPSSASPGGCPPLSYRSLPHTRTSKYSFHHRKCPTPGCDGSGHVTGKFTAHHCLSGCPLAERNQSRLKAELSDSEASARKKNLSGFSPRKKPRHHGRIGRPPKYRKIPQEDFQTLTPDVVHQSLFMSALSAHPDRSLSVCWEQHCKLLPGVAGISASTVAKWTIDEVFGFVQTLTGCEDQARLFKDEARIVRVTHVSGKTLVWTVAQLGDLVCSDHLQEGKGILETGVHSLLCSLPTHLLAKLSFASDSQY
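Displacement of a biotinylated histone H3(1-15) peptide monomethylated at Lys9 (75 nM) from L3MBTL1 (50 nM) was measured by AlphaScreen after a 30 min room-temperature compound incubation; cefsulodin titration served as intraplate control.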
GLS inhibitor – qHTS for Inhibitors of Glutaminase (GLS) | 410,000 tested, 0.21% active | Potency, µM (top dose mostly 45.5 µM), without a hit: top-dose activity change, negative = inhibition, usual class: inhibitors | Glutaminase kidney isoform, mitochondrial (Homo sapiens), O94925 | AID 624170, 2012 | GLS enzymatic activity, qHTS titration; note: % is set by controls: 0 for no effect and ±100 for the full control effect
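Read-out is an Amplex red fluorescence increase coupled through glutamate oxidase and HRP, measured before and after 30 min room-temperature incubation. hKGA is in 45 mM KH2PO4 (pH 8.2) with 0.02% Tween-20; glutamine added as 1mM solution.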
JMJD2A Tudor – qHTS Assay for Inhibitors of JMJD2A-Tudor Domain | Lysine-specific demethylase 4A (Homo sapiens), O75164 | AlphaScreen JMJD2A-Tudor / H3K4me3 peptide binding | Potency, µM (highest dose often 114 µM), for inactives: at the top dose activity change, negative = inhibition, actives largely listed as inhibitors | 390,000 tested, 4.4% active | AID 504339, 2011; note: % is set by controls: 0 for no effect and ±100 for the full control effect; nearly all actives have a fitted effect of over 50% in size
G9a inh – qHTS Assay for Inhibitors of Histone Lysine Methyltransferase G9a; Histone-lysine N-methyltransferase EHMT2 (Homo sapiens), Q96KQ7; G9a H3K9 monomethylation, AlphaScreen, 2 h; Potency, µM (doses to about 102 µM), inactives show at the highest dose activity, negative = inhibition, usual class: inhibitors; 350,000 tested, 8.8% active; note: % is set by controls: 0 for no effect and ±100 for the full control effect; nearly all actives have a fitted effect of over 75% in size
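Compounds were preincubated with 20 nM G9a for 15 min, after which biotinylated H3K9 peptide (500 nM) and SAM (20 uM) started a 2 h room-temperature reaction. Monomethylated product was quantified by antibody-based AlphaScreen chemiluminescence.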
HP1b binding inh – HTS for Inhibitors of HP1-beta Chromodomain Interactions with Methylated Histone Tails | AID 540317, 2011 | Chromobox protein homolog 1 (Homo sapiens), P83916 | AlphaScreen HP1-beta / biotin-H3K9me3 peptide binding | Potency, µM (doses to about 114 µM), without a hit: at the top dose activity change, negative = inhibition, hits mostly inhibitors | 390,000 tested, 0.56% active; note: nearly all actives have a fitted effect of over 70% in size
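HP1-beta protein (50 nM final) preincubated 30 min at room temperature with biotinylated H3(1-18)K9me3 peptide (50 nM) in PBS pH 7.4, 0.01% Tween-20, then compound added for 30 min. AlphaScreen streptavidin donor/nickel chelate acceptor beads (10 ug/mL final), 30 min dark, luminescence read.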
BAZ2B block – qHTS Assay for Inhibitors of BAZ2B. Bromodomain adjacent to zinc finger domain protein 2B (Homo sapiens), Q9UIF8. AlphaScreen BAZ2B-H3K14Ac peptide displacement. 360,000 tested, 4.4% active. Potency, µM (highest dose often 114 µM), for the others: at the highest dose activity change, negative = inhibition, usual class: inhibitors; note: % is set by controls: 0 for no effect and ±100 for the full control effect; nearly all actives have a fitted effect of over 60% in size
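Compounds, titrated to a top concentration of 110 uM, were incubated 30 min at room temperature with preformed BAZ2B/acetyl-K14 H3 peptide complex (50 nM each). Proximity signal was measured by AlphaScreen after 20 min with beads.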
An asterisk follows results filed as active; [ ] = remark or other dose. Calls come from the whole dose curve; as a rule, active = well fitted curve in the direction sought with a large enough effect; inconclusive = small, poorly fitted or top-dose-only effect, or another doubt; inactive = no such curve, though single readings can be large; an effect the other way counts as inactive or inconclusive. Potency is the fitted concentration of half-maximal effect.

For COc1ccc(OC)c(N/C(C)=C/C(=O)c2ccncc2)c1 the results were L3MBTL1 inh -0.4%, GLS inhibitor -8.7%, JMJD2A Tudor inconclusive, G9a inh 39.8µM*, HP1b binding inh -5.2% and BAZ2B block inconclusive.
`COCCNC(=O)c1ccc(C)cc1C` gave L3MBTL1 inh -2.2%, GLS inhibitor -3.0%, JMJD2A Tudor -13.7%, G9a inh 17.4%, HP1b binding inh 33.3% and BAZ2B block -4.5%.
Screening CC(=O)c1sc(N/N=C\c2ccc(N(C)C)cc2)nc1C returned L3MBTL1 inh -1.1%[2.29 µM], GLS inhibitor 10.5%, JMJD2A Tudor -7.0%, G9a inh 3.6%[0.501 µM], HP1b binding inh 40.8% and BAZ2B block -1.2%.
`C=CCSC1=C(C#N)C(c2ccccc2Cl)CC(=O)N1` (stereo unspecified) gave L3MBTL1 inh 2.6%, GLS inhibitor 13.2%, JMJD2A Tudor -19.2%, G9a inh 20µM*, HP1b binding inh -14.0% and BAZ2B block 5.2%.
Cc1nc2ccc(NS(=O)(=O)c3c(C)c(C)cc(C)c3C)cc2s1 was read as GLS inhibitor 11.3%, JMJD2A Tudor -9.2%[11.4 µM], G9a inh 14.1µM*, HP1b binding inh 49.8% and BAZ2B block inconclusive.
COc1ccc(N2C(=O)/C(=C/c3cccnc3)NC2=S)cc1 was read as L3MBTL1 inh -1.7%, GLS inhibitor -2.5%, JMJD2A Tudor -11.6%, G9a inh inconclusive, HP1b binding inh 33.8% and BAZ2B block 5.3%.
For COC(=O)[C@@]1(Cc2ccc(F)cc2)[C@H]2c3cc(C(=O)N(C)C)n(Cc4ccc(OC(F)(F)F)cc4)c3C[C@H]2CN1C(=O)c1ccccc1 the results were L3MBTL1 inh -0.2%, G9a inh 50.1µM* and BAZ2B block -37.8%.
For CCOc1ccccc1CNC(=O)c1cnc2sc(N(CC)CC)nn2c1=O the results were GLS inhibitor -12.2%, JMJD2A Tudor -22.7%, G9a inh 6.1%[59 µM], HP1b binding inh -30.6% and BAZ2B block -4.3%.
For CC(C)N1CCc2c(sc(NC(=O)Cc3ccccc3)c2C(N)=O)C1 the results were L3MBTL1 inh 7.2%, GLS inhibitor 16.7%, JMJD2A Tudor -1.4%, G9a inh 2.9%, HP1b binding inh 30.9% and BAZ2B block inconclusive.
For Cc1c(Cl)cccc1NC(=O)Nc1ccc2snnc2c1 the results were GLS inhibitor 4.4%, JMJD2A Tudor 11.1%, G9a inh 4.3%[59 µM], HP1b binding inh 41.6% and BAZ2B block -5.3%.
`COc1ccc2c(C)cc(SCC(=O)c3ccc4c(c3)OCO4)nc2c1` gave L3MBTL1 inh 4.9%, GLS inhibitor 2.2%, JMJD2A Tudor -5.3%, G9a inh -48.8%, HP1b binding inh 53.5% and BAZ2B block -28.7%.
For COc1ccc(OC)c(NC(=O)/C=C/c2ccc(S(=O)(=O)N3CCOCC3)cc2)c1 the results were L3MBTL1 inh -7.6%, GLS inhibitor 0.9%, JMJD2A Tudor -34.2%, G9a inh 50.1µM*, HP1b binding inh 2.4% and BAZ2B block -25.9%.
COc1ccc(N2C(=O)/C(=C\c3ccco3)N=C2SCC(=O)NC(C)C)cc1Cl was read as L3MBTL1 inh -3.6%, GLS inhibitor 3.4%, JMJD2A Tudor -18.8%, G9a inh inconclusive, HP1b binding inh -7.4% and BAZ2B block inconclusive.
Cc1cc(C)cc(N2CC(C(=O)OCC(=O)Nc3cc(C)on3)CC2=O)c1 (stereo unspecified) was read as GLS inhibitor -1.1%, JMJD2A Tudor -2.8%, G9a inh 50.1µM*, HP1b binding inh 11.8% and BAZ2B block -9.0%.
CCCOc1ccc(C2C(=O)N(C3CCCCC3)CC(=O)N2CCCOCC)cc1OC (stereo unspecified) was read as L3MBTL1 inh 5.3%, GLS inhibitor -11.3%, JMJD2A Tudor 8.5%, G9a inh 7.94µM*, HP1b binding inh 35.8% and BAZ2B block 5.1%.
CCc1ccc(NC(=O)CSc2nc(=O)n(Cc3ccncc3)c3c2CCC3)cc1 was read as GLS inhibitor 3.0%, JMJD2A Tudor 8.8%, G9a inh 8.0%[59 µM], HP1b binding inh 22.9% and BAZ2B block 0.7%.
Screening COc1ccccc1NC(=O)Cn1c(=O)n(Cc2cccs2)c(=O)c2cccnc21 returned GLS inhibitor -9.8%, JMJD2A Tudor -2.2%, G9a inh 15.0%[59 µM], HP1b binding inh 54.5% and BAZ2B block 2.0%.
CCN(CC)S(=O)(=O)c1ccc2c(c1)N(CC(=O)N1CCN(c3ccc(Cl)cc3)CC1)C(=O)CO2 was read as GLS inhibitor 4.3%, JMJD2A Tudor -17.3%, G9a inh 6.5%[59 µM], HP1b binding inh 23.2% and BAZ2B block 13.1%.
COc1cc(/C=C/C(=O)OCC(=O)Nc2ccc(NC(C)=O)cc2)cc(S(=O)(=O)N2CCc3ccccc32)c1OC was read as L3MBTL1 inh -19.1%, GLS inhibitor -4.6%, JMJD2A Tudor -30.1%, G9a inh -49.7% and HP1b binding inh 23.7%.
`CCOC(=O)c1c(C)[nH]c(C)c1C(=O)COc1ncnc2ccccc12` gave GLS inhibitor 0.0%, JMJD2A Tudor 15.8µM*, G9a inh inconclusive and HP1b binding inh -22.1%.
`CC(C)Oc1ccc(CNC(=O)CN2C(=O)c3cccnc3Oc3ccc(Cl)cc32)cc1` gave GLS inhibitor -12.5%, JMJD2A Tudor -23.1%, G9a inh -29.5%[59 µM], HP1b binding inh 29.0% and BAZ2B block -5.1%.
`Cc1cccc(NC(=O)Cn2c(=O)n(CCc3ccccc3)c(=O)c3sc4ccccc4c32)c1` gave GLS inhibitor 7.1%, JMJD2A Tudor -3.3%, G9a inh 36.0%[59 µM], HP1b binding inh 45.7% and BAZ2B block -39.0%.
O=C1C(Cl)=C(NCCc2ccccc2)C(=O)c2ccccc21 was read as GLS inhibitor inconclusive, JMJD2A Tudor 0.794µM* and HP1b binding inh inconclusive.
For c1cncc(Nc2nc(-c3cccnc3)cs2)c1 the results were L3MBTL1 inh -3.8%, GLS inhibitor 2.5%, JMJD2A Tudor -26.6%, G9a inh inconclusive, HP1b binding inh 13.7% and BAZ2B block 4.1%.
`Cc1ccc2c(c1)C1(C=CC(=O)C=C1)CC(=O)N2C` gave JMJD2A Tudor -22.1% and HP1b binding inh 25.3%.
